A selection: hits, their analogues and other compounds. The true share with any hit is near 2.6%.
CCT chaperon mod: modulators of cytosolic chaperonin (CCT/TRiC) activity; activity change, % (test concentration not listed), hits read low; AID 651819; purified chaperonin ATPase assay, HTRF ADP detection, 30 min; 360,000 tested, 0.3% active; in the data active = activity change below about -30%; also: % is scaled to controls: 0 for no effect and ±100 for the full control effect
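TRiC at 40 or 20 nM final (batch-dependent) in 30 mM Tris pH 7.4, 100 mM KCl, 5 mM MgCl2, 1 mM DTT, with compound at single 76 uM and 10 uM ATP, 30 min at 37 deg C. ADP detected by HTRF Transcreener, 665/615 ratio.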
Nrf2 block: inhibitors of Nrf2 signaling. A549 ARE-Fluc reporter, luciferase luminescence, 18-24 h. Potency, µM (highest dose often 46 µM), inactives show at the highest dose activity change, negative = inhibition, usual class: inhibitors. 360,000 tested, 2.1% active; also: potency is read from the fitted curve at half-maximal effect; % is scaled to controls: 0 for no effect and ±100 for the full control effect; nearly all actives have a fitted effect of over 60% in size
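Concentration-response testing used A549 ARE_Fluc cells at 5000 cells/well. Following an 18-24 h compound incubation, viability was read by fluorescence (Ex 405/Em 525) and luciferase output by luminescence.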
TCR act: activators of T cell receptors. primary human leukocytes, anti-CD3, IL-2 HTRF, 48 h. Potency, µM (highest dose often 9.22 µM), for the others: top-dose activation of IL-2 secretion, most hits filed as activators. 330,000 tested, under 10 active; also: % of control where 0% means no effect
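1) Mix primary human leukocytes, a-CD3 beads and compound. 2) Incubate 48 hr. 3) Add HTRF IL-2 reagents (a-IL-2-K, a-IL-2-d2).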
Nrf2 activator: activators of Nrf2 (ARE) signaling; 410,000 tested, 0.31% active; Potency, µM (series often up to 46.1 µM), inactives show at the top dose activation, hits mostly activators; AREc32 ARE-luciferase reporter (MCF7-derived line), luminescence, 24 h; AID 624171; also: potency is read from the fitted curve at half-maximal effect; % of control where 0% means no effect; nearly all actives have a fitted effect of over 65% in size
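Luciferase luminescence (Steady-Glo, 30 min at room temperature) served as the read-out of ARE activation in AREc32 cells treated with compounds for 24 hr at 37 deg C.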
A549 tox: kills or reduces viability of A549 cells in Nrf2 counter-screen | Potency, µM (titrated, usually from 46 µM), for inactives: top-dose activity change, negative = cytotoxicity, actives largely listed as inhibitors | A549 ARE-Fluc cells, CellTiter-Fluor viability, 18-24 h | AID 504648 | 390,000 tested, 0.16% active; also: potency is read from the fitted curve at half-maximal effect; % is scaled to controls: 0 for no effect and ±100 for the full control effect
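Cytotoxicity counterscreen: CellTiter-Fluor fluorescence was measured in A549 ARE_Fluc cells after 18-24 h of compound exposure in a concentration series. The subsequent BugLite luminescent read reports ARE-luciferase activity.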
AT treatment: potential ataxia-telangiectasia treatments restoring KAP-1 phosphorylation | F2112 A-T fibroblasts, KAP-1 phosphorylation AlphaLISA; neocarzinostatin DNA damage 30 min before lysis | Potency, µM (series often up to 57.5 µM), for inactives: at the top dose activation, usual class: activators | 320,000 tested, 0.19% active; also: potency is read from the fitted curve at half-maximal effect; % of control where 0% means no effect; nearly all actives have a fitted effect of over 45% in size
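ATM-like activity read as KAP-1 phosphorylation via AlphaLISA donor/acceptor antibody pairs after lysis and 6 hr at 25C. Cells were ATM-null patient fibroblasts (F2112, hTERT), dosed 60 min, then exposed to the DSB inducer NCS for 30 min.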
An asterisk follows results filed as active; ? = inconclusive; / = not tested or not shown; ! = not confirmed by another sample; [ ] = another dose, or the depositor's remark. Unless noted, calls follow the shape of the dose curve; as a rule, active = well fitted curve in the direction sought with a large enough effect; inconclusive = small, poorly fitted or top-dose-only effect, or another doubt; inactive = no such curve, though single readings can be large; an effect the other way counts as inactive or inconclusive.

SMILES	CCT chaperon mod	Nrf2 block	TCR act	Nrf2 activator	A549 tox	AT treatment
COc1ccccc1OCC(=O)N(Cc1nc(-c2ccc(Cl)cc2)no1)C(C)C	-1.6	-20.8%	-6.0%	2.9%	-6.1%	26.0%
O=C(c1cccs1)N1CCCC(N2CCN(c3cccc(C(F)(F)F)c3)CC2)C1 (stereo not given)	0.6	20.6µM*	4.8%	2.4%	-9.7%	6.0%
CCCNC(=S)N1CCN(c2nc(-c3cccc(OC)c3)cs2)CC1	1.9	?	/	2.8%	-9.5%	1.0%
O=C(O)c1ccc(Cl)c(S(=O)(=O)N2CCCCCC2)c1	-1.7	25.9µM*	/	0.2%	?	6.6%
Cc1cc(C)cc(NC(=O)N2CCC(C(=O)c3ccc(F)cc3)CC2)c1	3.5	14.6µM*	-0.4%	-0.5%	-15.2%	0.4%
NCCNc1ncnc2ccc(-c3ccc4c(c3)OCO4)cc12	/	-16.1%	/	/	-22.3%	/
CCOC(=O)c1nc(Nc2ccccc2CC)c2ccccc2n1	-2.2	23.1µM*	-0.1%	-0.5%	4.4%	0.0%
COc1ccc(OC)c(NC(=O)CCc2c(C)nn(-c3ccc(N4CCCC4)nn3)c2C)c1	/	?	/	7.6%	7.4%	/
CC1=CC=CC2=NC(=O)CC(C)(C(=O)O)N12 (stereo not given)	-0.9	0.5%	3.0%	-0.1%	-4.0%	9.3%
COCCNC(=S)N(CCc1c(C)[nH]c2ccc(C)cc12)Cc1cc(OC)c(OC)c(OC)c1	2.3	-8.6%	-16.8%	7.5%	-16.6%	7.7%
O=S(=O)(c1ccc(C(F)(F)F)cc1)N1CCCN(c2ccc(C(F)(F)F)cn2)CC1	-33.9*	-21.7%	5.1%	0.7%	0.2%	0.7%
Cc1ccnc(NC(=S)N2CCN(c3cccc(C(F)(F)F)c3)CC2)c1	-2.9	23.1µM*	4.8%	12.4%	?	-3.8%
Cc1cccc(-c2nc(CSCC(=O)N3CCN(Cc4ccc5c(c4)OCO5)CC3)c(C)o2)c1	-3.7	20.6µM*	3.2%	0.0%	1.8%	-6.6%
Cc1ccc(-c2csc(NC(=O)c3ccc(-c4ccccc4)cc3)n2)o1	0.0	2.91µM*	1.4%	4.8%	-12.6%	7.5%
Cc1cc2c(s1)c1cnn(Cc3c(F)ccc(Cl)c3F)c(=O)c1n2C	/	7.5%	/	/	3.2%	/
CCOC(=O)c1ccc(NS(=O)(=O)c2ccc3c(c2)CCCN3C(C)=O)cc1	-1.0	?	-7.8%	-0.2%	-15.7%	/
CC(C)Cc1nnc(NC(=O)c2cccc(S(=O)(=O)N3CCOCC3)c2)s1	-59.3*	-2.6%	-5.6%	-0.9%	-3.5%	1.0%
O=C(Nc1ccccn1)C1COc2ccccc2O1 (stereo not given)	-8.4	?	3.6%[46.1 µM]	8.5%	-2.7%	1.5%
Cc1sc(NC(=O)c2ccc(F)cc2)c(CN2CCCCCC2)c1C	-2.1	17.3%	0.3%[46.1 µM]	12.6µM*	-9.6%	-4.1%
CC(=O)OCC(=O)Nc1ccc([N+](=O)[O-])cc1Cl	-2.6	-6.7%	0.1%	-0.9%	-0.8%	1.1%
COC(=O)c1ccsc1NC(=O)CSc1nnnn1Cc1ccccc1	3.0	-6.6%	6.2%[46.1 µM]	7.94µM*	6.0%	/
O=C(COc1ccc(C(=O)c2ccc(F)cc2)cc1)Nc1cccc(S(=O)(=O)N2CCOCC2)c1	-1.0	23.1µM*	3.0%	4.9%	-12.5%	-6.2%
CCCN1CNc2c(c(=O)[nH]c(=S)n2CCc2ccccc2OC)C1	/	4.9%	/	/	-10.3%	/
O=[N+]([O-])c1cccc(S(=O)(=O)Nc2ccc(Cc3ccncc3)cc2)c1	0.8	16.4µM*	17.5%	0.4%	1.9%	28.1%
O=C1C=C(NCCc2cc(Br)c(O)c(Br)c2)C(=O)c2ncccc21	1.7	?	-3.1%	?	23.1µM*	/
SMILES	CCT chaperon mod	Nrf2 block	TCR act	Nrf2 activator	A549 tox	AT treatment
Cc1ccc(C(=O)OC2OC(=O)C(Cl)=C2N2CCOCC2)cc1 (stereo not given)	-49.6*	-14.0%	-0.3%[46.1 µM]	-0.6%	6.7%	-1.6%
N#CC(C#N)=C(Nc1ccc(F)cc1)SCc1cccc(F)c1	-0.3	4.61µM*	-5.5%[46.1 µM]	?	?	2.9%
CC1CCCCN1c1nnc(NC(=O)Nc2ccccc2F)s1 (stereo not given)	/	20.6µM*	/	-0.7%	-24.7%	/
O=C(Nc1cccc(Cl)c1)c1c(NC(=O)C(F)(F)F)sc2c1CCCC2	/	?	/	-0.4%	?	/
COc1ccc(C2NC(=S)NC3=C2N2CCC3CC2)cc1 (stereo not given)	-0.6	-5.6%	6.4%	-0.7%	4.4%	2.51µM*
C[C@@H]1ON(C)[C@H]2C[C@H]3c4[nH]c5ccc(-c6ccc7c(c6)OCO7)cc5c4CCN3C[C@@H]12	-72.9*	/	/	-4.3%	/	/
O=C(COC(=O)CNC(=O)c1ccc([N+](=O)[O-])o1)Nc1ncc(Cl)cc1Cl	-1.9	-8.4%	1.0%	?	-19.8%	35.5µM*
COC1=C2C[C@H](C)C[C@H](OC)[C@@H](O)[C@@H](C)C=C(C)[C@H](OC(N)=O)[C@@H](OC)C=CC=C(C)C(=O)NC(=CC1=O)C2=O	/	-17.0%	/	/	?	/
COc1ccc(N2CCN(C(CNC(=O)c3cccc(OC)c3)c3cccnc3)CC2)cc1 (stereo not given)	/	-4.0%	/	0.2%	-18.2%	/
CCN1CCN(c2cc(C)c3cc(NC(=O)c4cc(OC)c(OC)c(OC)c4)ccc3n2)CC1	/	/	/	22.4%	-17.1%	/
CCCc1cc(C(=O)Nc2ccc(C(=O)c3ccc(C)cc3)cc2)n(C)n1	2.2	?	4.7%	1.9%	?	5.7%
CCc1ccc(NC(=O)CN2C(=O)C(c3ccc(Cl)cc3)=NC23CCCCC3)cc1	/	?	/	-1.1%	-11.9%	/
Cc1ccccc1Cc1c(C)nc2c(C(=O)N3CCN(Cc4ccc5c(c4)OCO5)CC3)cnn2c1C	-3.3	?	3.3%	0.2%	-10.0%	/
CCOC(=O)C1=C(C)NC(C)=C(C(=O)OCC)C1C(=O)OCC(=O)N(C)Cc1ccccc1	-1.2	-19.1%	1.0%	2.4%	-13.2%	0.7%
COc1ccc(-c2cn3nc(N4CCCC(C(=O)Nc5ccc(C)c(C)c5)C4)sc3n2)cc1 (stereo not given)	/	-6.2%	/	0.9%	-1.4%	/
Nc1c(C(=O)Nc2ccc(Br)cc2)sc2nc(-c3ccco3)ccc12	0.9	13µM*	-5.5%	?	?	15.7%
COC(=O)c1c(NC(=O)c2cc3ccccc3c(=O)o2)sc2c1CCCC2	/	13.1%	/	12.6µM*	-4.2%	/
CCCCNC(=O)C[C@@H]1C[C@@]2(C(=O)OC)CCCCC=C2N(Cc2ccccc2)C1=O	-0.6	/	/	0.0%	/	/
Cc1[nH]n(-c2ccccc2)c(=O)c1C(=O)c1ccc([N+](=O)[O-])cc1	0.2	?	1.6%	0.0%	-8.5%	0.9%
c1ccc(-c2csc(-c3ccncc3)n2)cc1	1.2	0.1%	3.0%	2.6%	0.2%	7.9%
CCn1c2ccccc2c2cc(NC(=O)CSc3nnc(C4CC4)n3Cc3ccco3)ccc21	0.8	18.4µM*	-0.2%	3.8%	-11.7%	13.2%

Screening results: PubChem, National Center for Advancing Translational Sciences (NCATS)
